Measurements as given in PubChem BioAssay (EPA / NIEHS).
Where a structure was tested more than once in an assay, its records may differ in their call. Activity calls are given as the source filed them. The calls were made as follows: active = hit-call score of the fitted dose curve at least 0.9, where 1 is the maximum; inactive = score below 0.9.

experiment: IUF_NPC2a_radial_glia_migration_72hr: Leibniz Research Institute for Environmental Medicine (IUF) 72-hour Neural Progenitor Cell Migration Assay for Radial Glia Migration (NPC2a) (AID 2284299)
Description: IUF_NPC2-5 is a cell-based, multiplexed assay that uses hNPC, a human primary neural progenitor cells, with measurements taken at 72 or 120 hours after chemical dosing in a 96-well plate. Human neural progenitor cells (hNPC) are generated from human fetal brain cortex at gestational week (GW) 16-19. In the neural progenitor cell migration and differentiation assay (NPC2-5), hNPCs grown as spheres are plated on an extracellular matrix and migrate and differentiate out of the sphere core. The processes radial glia migration, neuronal and oligodendrocyte migration as well as neuronal differentiation, neuronal morphology and oligodendrocyte differentiation are studied using automated phase contrast imaging and automated fluorescence imaging in combination with high content image analysis. In parallel, the cell viability is assessed using an alamar blue viability assay and the cytotoxicity using a lactate dehydrogenase dependent membrane integrity assay.IUF_NPC2a_radial glia_migration_72hr is one of 12 assay components measured from the IUF_NPC2-5 assay. The migration distance of radial glia at 72 hr is assessed in um from the edge of the sphere core to the edge of the migration area based on brightfield images of each well. Therefore, each plate is scanned using a high content imaging device. Images are exported and the migration distance is measured manually in four directions using ImageJ. The mean of four measures per well is used as raw data input.Data from the IUF_NPC2a_radial_glia_migration_72hr component was analyzed at the endpoint IUF_NPC2a_radial_glia_migration_72hr in the positive analysis fitting direction relative to DMSO as the negative control and baseline of activity. Using a type of migration reporter, gain or loss-of-signal activity can be used to understand developmental effects.
Culture protocol: After the cell expansion period the cells are cultured for up to four weeks in which they are passaged every week as described in 3.6. Between one to three days after passaging spheres at a size of 0.3 mm are picked for the test method. For the assessment of neural progenitor cell migration and differentiation, the spheres are plated on poly-D-lysine/laminin coated 96-well flat bottom plates in differentiation medium (N2) to initiate migration and differentiation. Thereby one 0.3 mm big sphere is plated in the middle of a well. The differentiation medium consists of DMEM and Ham's F12 at a ratio of 3 to 1 supplemented with 1% N2 and 1% penicillin and streptomycin. Within 5 days NPCs radially migrate out of the sphere core and differentiate into radial glia cells (nestin positive), neurons (TUBB3 positive), oligodendrocytes (O4 positive) and astrocytes (GFAP positive). Cultivation during the test method is performed at 37C and 5% CO2 at a ph of 7.2-7.6.Exposure: 0.3 mm big hNPC are plated in the already prepared test conditions. Exposure starts at day 0 of differentiation and is continued over five days of differentiation until the experiment is terminated. Cells are fed with fresh medium at day 3 of differentiation. Therefore, half of the test condition solution (e.g. solvent control or compound dilution) is replaced by freshly prepared test condition solution.Test Method: Migration distance and cytotoxicity is determined after 72 hours based on brightfield images of each well. The assay is terminated by the assessment of cell viability and cytotoxicity as well as cell fixation after 120 h. Immunocytochemistry is performed for Hoechst positive nuclei, TUBB3 positive neurons and O4 positive oligodendrocytes. On the ICC images, migration after 120 hours, neuronal and oligodendrocyte number, neuronal morphology and neuron/oligodendrocyte specific migration is assessed. immunocytochemical staining (ICC) generates an image for each sphere. The plates are scanned using an automated high content imaging device and all nuclei and their positions are determined automatically based on their intensity and size. […]

Question: For `O=S(=O)(O)C(F)(F)C(F)(F)C(F)(F)C(F)(F)C(F)(F)C(F)(F)C(F)(F)C(F)(F)F`, which outcome is on record?
Answer: Its outcome is “inactive”.

Question: What about the AC50 of the same compound?
Answer: The AC50 was 68.6 µM (active).

Question: For `CC(C)N(C(=O)COc1nnc(C(F)(F)F)s1)c1ccc(F)cc1`, which outcome is on record?
Answer: The outcome was “inactive”.

Question: Which outcome does the source give for `CNC(=O)CSP(=S)(OC)OC` here?
Answer: The outcome was “inactive”.

Question: For `CCC(C)(C)C(=O)OC1=C(c2ccc(Cl)cc2Cl)C(=O)OC12CCCCC2`, which outcome is on record?
Answer: The outcome was “inactive”.

Question: Which AC50 does the source give for `COP(=O)(OC)OC=C(Cl)Cl` here?
Answer: The AC50 was 59.7 µM (active).

Question: Which outcome does the source give for `CC1(C)C(C=C(Cl)Cl)C1C(=O)OC(C#N)c1ccc(F)c(Oc2ccccc2)c1` (centres undefined) here?
Answer: The outcome was “inactive”.

Question: With `COP(=S)(OC)Oc1ccc([N+](=O)[O-])cc1` as the compound, how does the outcome read?
Answer: Its outcome is “inactive”.

Question: For `O=[N+]([O-])/N=C1\NCCN1Cc1ccc(Cl)nc1`, which outcome is on record?
Answer: Its outcome is “inactive”.

Question: With `CC[C@H](C)[C@H]1O[C@]2(C=C[C@@H]1C)C[C@@H]1C[C@@H](C/C=C(\C)[C@@H](O[C@H]3C[C@H](OC)[C@@H](O[C@H]4C[C@H](OC)[C@@H](O)[C@H](C)O4)[C@H](C)O3)[C@@H](C)/C=C/C=C3\CO[C@@H]4[C@H](O)C(C)=C[C@@H](C(=O)O1)[C@]34O)O2` (tested in a mixture with another compound) as the compound, how does the AC50 read?
Answer: The AC50 was 7.19 µM (active).

Question: With `O=C(O)C(F)(F)C(F)(F)C(F)(F)C(F)(F)C(F)(F)C(F)(F)C(F)(F)F` as the compound, how does the outcome read?
Answer: The outcome was “inactive”.

Question: Which outcome does the source give for `O=C(O)COc1ccc(Cl)cc1Cl` here?
Answer: The outcome was “inactive”.

Question: Which outcome does the source give for `O=S1OCC2C(CO1)C1(Cl)C(Cl)=C(Cl)C2(Cl)C1(Cl)Cl` (centres undefined) here?
Answer: The outcome was “inactive”.

Question: For `CC1(c2ccc(Oc3ccccc3)cc2)OC(=O)N(Nc2ccccc2)C1=O` (centres undefined), which outcome is on record?
Answer: The outcome was “inactive”.
